Test results: PubChem BioAssay AID1851 (National Center for Advancing Translational Sciences (NCATS), 2009)
“And” between values parts separate entries of the source, which are not always exact repeats. Equal values may be shown once. About 5,800 (36%) of roughly 16,000 compounds were called active. Not shown: some 23% with an inconclusive outcome. Calls come from the whole dose curve; as a rule, active = well fitted curve in the direction sought with a large enough effect; inconclusive = small, poorly fitted or top-dose-only effect, or effect the other way; inactive = no such curve, though single readings can be large or run the other way. Some of the results follow. Where a structure was tested more than once in an assay, its records may differ in their call.

target: Cytochrome P450 2C19 (Homo sapiens) (UniProt P33261); test: Cytochrome panel assay with activity outcomes; settings: recombinant CYP, pro-luciferin dealkylation, luminescence, p450-cyp2c19; series mostly up to 57.1 µM
Sequence (P33261 whole entry, looked up): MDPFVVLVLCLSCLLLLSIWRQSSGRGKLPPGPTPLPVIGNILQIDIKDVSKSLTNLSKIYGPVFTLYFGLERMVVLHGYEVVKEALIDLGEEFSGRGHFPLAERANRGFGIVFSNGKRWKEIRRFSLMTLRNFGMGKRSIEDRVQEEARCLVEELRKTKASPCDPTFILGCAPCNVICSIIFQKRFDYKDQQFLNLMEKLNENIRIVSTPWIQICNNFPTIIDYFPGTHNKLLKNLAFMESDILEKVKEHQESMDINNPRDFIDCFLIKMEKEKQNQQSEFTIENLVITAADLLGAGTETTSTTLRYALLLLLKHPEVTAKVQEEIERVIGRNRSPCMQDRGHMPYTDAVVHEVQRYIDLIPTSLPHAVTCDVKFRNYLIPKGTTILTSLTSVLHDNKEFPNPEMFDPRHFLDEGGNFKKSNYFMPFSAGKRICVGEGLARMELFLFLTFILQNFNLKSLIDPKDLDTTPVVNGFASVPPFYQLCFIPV
% is set by controls: 0 for no effect and ±100 for the full control effect.

Structure (SMILES) | AC50 | activity, negative = inhibition
COC(=O)N1CCC2(CCN(CC(C)C)CC2)CC1 | inactive | –
C=CCN1C[C@H](C)N([C@H](c2ccc(C(=O)N(CC)CC)cc2)c2cccc(O)c2)C[C@H]1C | inactive | –
CP(=O)(O)CCCN | inactive | –
C=CCO[C@@H](Cn1ccnc1)c1ccc(Cl)cc1Cl | 10 nM (active) | –
NN=C(N)N | inactive | –
O=C(C[C@H](c1ccccc1)c1c(O)c2ccccc2oc1=O)c1ccccc1 | – | -17.3% [at 11.4 µM] (inactive)
CC(O)(CS(=O)(=O)c1ccccc1)C(=O)Nc1cccc(C(F)(F)F)c1 (stereo unspecified) | 2240 nM (active) | –
O=P(Nc1ccccc1)(Nc1ccccc1)Oc1cccc(Cl)c1 | 5010 nM (active) | –
CC(C)N[C@@H](C)Cc1ccc(I)cc1 | inactive | –
C[C@@H]1O[C@H](C[N+](C)(C)C)CS1 | inactive | –
C=C(C)[C@H]1CC[C@]2(C(=O)O)CC[C@]3(C)[C@@H](CC[C@H]4[C@@]5(C)CC[C@@H](O)C(C)(C)[C@@H]5CC[C@@]43C)[C@H]12 | inactive | –
CCN(CC)C(=O)N[C@H]1C[C@H]2c3cccc4[nH]cc(c34)C[C@@H]2N(C)C1 | inactive | –
C=C(C)[C@H]1Cc2c(ccc3c2O[C@H]2COc4cc(OC)c(OC)cc4[C@@H]2C3=O)O1 | 2510 nM (active) | –
NNC(=O)c1ccc(O)cc1 | inactive | –
CCCCc1nc2ccccc2c(=O)n1-c1ccc(Cl)cc1[N+](=O)[O-] | inactive | –
O=C(Cn1ncc2ccsc2c1=O)N1CCC2(CC1)OCCO2 | 22400 nM (active) | –
CCCN1CCc2cc(O)cc3c2[C@H]1Cc1ccc(O)c(O)c1-3 | inactive | –
COc1cc2c(cc1OC)[C@@H]1C(=O)c3ccc4c(c3O[C@@H]1CO2)C=CC(C)(C)O4 | 5010 nM (active) | –
CNC(C)(C)Cc1ccccc1 | inactive | –
CCOC(=O)c1ncn2c1CN(C)C(=O)c1cc(F)ccc1-2 | 1580 nM (active) | –
OCc1cnc[nH]1 | inactive | –
CC1=NCCc2c1[nH]c1cc(O)ccc21 | – | -35.5% [at 25.6 µM] (inactive)
COc1cc2c(cc1OC)[C@H](C)NCC2 | inactive | –
O=C(Oc1ccccc1)N1CCC[C@@]2(CCN(C(c3ccccc3)c3ccccc3)C2)C1 | inactive | –

Structure (SMILES) | AC50 | activity, negative = inhibition
CC1=NN=C(c2ccc(N)cc2)c2cc3c(cc2C1)OCO3 | inactive and 7.94 µM (active) | –
CS(=N)(=O)CC[C@H](N)P(=O)(O)O (stereo partly specified) | – | 2.48% [at 11.4 µM] (inactive)
CCNC[C@H](O)c1cccc(O)c1 | inactive | –
CC(O)(CS(=O)(=O)c1cccc(C(F)(F)F)c1)C(=O)Nc1ccc(C(F)(F)F)cc1 (stereo unspecified) | 794 nM (active) | –
CC(C)Oc1cc(-n2c(=S)[nH]c3ccccc3c2=O)c(Cl)cc1Cl | 224 nM (active) | –
C[N+]1(C)[C@@H]2CC[C@H]1CC(OC(=O)[C@@H](CO)c1ccccc1)C2 (stereo partly specified) | inactive | –
N[C@H](Cc1ccc2oc3cc(=O)c4ccccc4c-3nc2c1)C(=O)O | – | -35.8% [at 11.4 µM] (inactive)
NC[C@H](O)c1cc(O)c(O)cc1F | inactive | –
NCCCC[C@H](N[C@@H](CCc1ccccc1)C(=O)O)C(=O)N1CCC[C@H]1C(=O)O | inactive | –
Nc1nc(N)c(Cn2ccnc2)c(=O)[nH]1 | – | 32.7% [at 11.4 µM] (inactive)
CC1(C)N(O)C(c2ccc(C(=O)O)cc2)=[N+]([O-])C1(C)C | inactive | –
O=C(Oc1ccccc1)N1CCC2(CCCN(Cc3ccccc3)C2)CC1 | inactive | –
C/C=C1\C[N@@+]2(C)CC[C@@]34C(=C(C=O)[C@H]1C[C@H]32)Nc1ccccc14 | inactive | –
COc1ccccc1CN1CCCC2(CCN(C(=O)Oc3ccccc3)CC2)C1 | inactive | –
O=C(O)c1cc[c]([Hg][S]c2ncnc3nc[nH]c23)cc1 | 631 nM (active) | –
C=CCn1c(O)c(C(C)=NCCCN2CCOCC2)c(=O)[nH]c1=O | inactive | –
CCOC(=O)c1c(NC(=O)C(c2ccccc2)c2ccccc2)sc2c1C1CCN2CC1 | 3550 nM (active) | –
C[N+]1(C)[C@@H]2CC(OC(=O)[C@@H](CO)c3ccccc3)C[C@@H]1[C@H]1O[C@H]12 (stereo partly specified) | – | 26.7% [at 11.4 µM] (inactive)
CCC(=O)Nc1ccc(N2CCN(CC)CC2)c(Cl)c1 | inactive | –
CCCn1c(C)c(C(=O)c2cccc3ccccc23)c2ccccc21 | 10000 nM (active) | –
COC1=C[C@H]2C3=C([C@H]2C1=O)[C@H](NC(C)=O)CCc1cc(OC)c(OC)c(OC)c13 | – | -15.4% [at 25.6 µM] (inactive)
S=C(S)N1CCCC1 | 3980 nM (active) | –
CN1[C@@H]2CC[C@H]1CC(O[C@@H](c1ccccc1)c1ccc(Cl)cc1)C2 (stereo partly specified) | inactive | –
CCCN(CCC)C1Cc2cc(OC)c(OC)cc2C1 | inactive | –

Structure (SMILES) | AC50 | activity, negative = inhibition
CC(=O)OCC1=C(C(=O)[O-])N2C(=O)[C@@H](NC(=O)CCC[C@@H](N)C(=O)[O-])[C@@H]2SC1.[Zn+2] | inactive | –
C[C@@]12CCC(=O)C=C1C=C[C@H]1[C@H]3CC[C@](O)(CCC(=O)O)[C@]3(C)CC[C@@H]12 | inactive | –
NC[C@@H](CC(=O)O)c1ccc(Cl)cc1 | inactive | –
Cc1ccccc1OCCN=Cc1c(O)n(C)c(=O)n(C)c1=O | 10000 nM (active) | –
c1ccc2c(c1)OC[C@@H](C1=NCCN1)O2 | inactive and 7.94 µM (active) | –
O=c1[nH]oc2c1CCNC2 | inactive | –
CN[C@H](Cc1ccccc1)c1cccc(OC)c1O | 2000 nM (active) | –
Oc1ccc2c3c1O[C@H]1c4[nH]c5c(c4C[C@@]4(O)[C@@H](C2)N(CC2CC2)CC[C@]314)C[C@]1(O)[C@H]2Cc3ccc(O)c4c3[C@@]1(CCN2CC1CC1)[C@@H]5O4 | inactive | –
CCCN[C@@H]1CCc2c(OC)cccc2[C@@H]1C | inactive | –
CC(C)Oc1cccnc1N(C)C1CCN(Cc2ccccc2)CC1 | inactive | –
CO[C@@H]1CC=C2CCN3CCC4=C(CC(=O)OC4)[C@]23C1 | inactive | –
CCCCc1nc2ccccc2c(=O)n1-c1ccccc1[N+](=O)[O-] | 14100 nM (active) | –
N[C@H](CCCP(=O)(O)O)C(=O)O | inactive | –
C[C@H](Br)CN(C[C@H](C)Br)c1ccc2c(c1)Cc1ccccc1-2 | 2510 nM (active) | –
O=NN(Cc1ccc(Cl)cc1)[C@@H](C(=O)O)c1ccccc1 | 398 nM (active) | –
CCCn1c(=O)c2[nH]c(C3CCCC3)nc2n(CCCOC(=O)c2ccc(S(=O)(=O)F)cc2)c1=O | inactive | –
COc1ccn(C)c(=O)c1C#N | inactive | –
CC(N)Cc1ccccc1Sc1ccc(O)cc1 (stereo unspecified) | 15800 nM (active) | –
CC(C)CN1CC[C@@]2(CCCN(C(=O)Oc3ccccc3)C2)C1 | inactive | –
Cc1cc[c]([Sb]2[O][C@H]([C@H](O)[C@H](O)C(=O)O)[C@@H](CO)[O]2)cc1 | – | 30.4% [at 11.4 µM] (inactive)
COc1cc(CCN)ccc1O | inactive | –
N=C(N)n1cc(/C=N\N=C(N)N)cn1 | – | 16.3% [at 11.4 µM] (inactive)
CCCC(CCC)C(=O)O | inactive | –
N#Cc1ccc(CN2CC[C@@]3(CCCN(C(=O)Oc4ccccc4)C3)C2)cc1 | inactive | –

Structure (SMILES) | AC50 | activity, negative = inhibition
N=C(N)c1ccc(-c2ccc(-c3ccc(C(=N)N)cc3)o2)cc1 | – | 37% [at 11.4 µM] (inactive)
NCCc1c[nH]c2ccc(O)cc12 | inactive | –
NCCc1ccc(S(=O)(=O)F)cc1 | inactive | –
CN(C)[C@@H]1C(=O)C(C(N)=O)=C(O)[C@]2(O)C(=O)C3=C(O)c4c(O)cccc4[C@@](C)(O)[C@H]3[C@H](O)[C@@H]12 | inactive | –
CN(C)CCCc1c[nH]c2ccccc12 | – | -13.7% [at 11.4 µM] (inactive)
NC(=O)CN1CCCC1=O | inactive | –
Cc1ncsc1CCCl | 7940 nM (active) | –
CN1CC[C@@]23c4ccccc4N[C@H]1[C@]21CCN(C)[C@@H]3Nc2ccccc21 | inactive | –
CC(=O)c1ccc2c(c1)N(CCCN(C)C)c1ccccc1S2 | inactive | –
CCNC(=O)[C@@H]1O[C@@H](n2cnc3c(N)ncnc32)[C@H](O)[C@H]1O | inactive | –
c1cncc(CNCCN2CCNCC2)c1 | – | 7.54% [at 11.4 µM] (inactive)
CC(=O)Nc1ccccc1C(=O)OCc1ccc(C(=O)c2ccccc2)cc1 | 3550 nM (active) | –
CN(C(=O)Cc1ccc(Cl)c(Cl)c1)[C@@H](CN1CCCC1)c1cccc(OCC(=O)O)c1 | inactive | –
c1ccc(CN2CCN(Cc3ccc4c(c3)OCCO4)CC2)cc1 | inactive | –
CN1C[C@H](C(=O)N[C@@]2(C)O[C@@]3(O)[C@H]4CCCN4C(=O)[C@@H](Cc4ccccc4)N3C2=O)C=C2c3cccc4[nH]cc(c34)C[C@@H]21 | – | 13.1% [at 11.4 µM] (inactive)
CCOC(=O)C1=C(C)OC(N)=C(C#N)C12C(=O)N(C)c1ccccc12 (stereo unspecified) | 28200 nM (active) | –
N#CC(C#N)=Cc1cc(O)c(O)c(O)c1 | inactive | –
O=C(Nc1ccccc1)N1CC2(CCN(C(=O)Oc3ccccc3)CC2)C1 | inactive | –
CNC[C@H](O)c1ccc(O)c(OC)c1 | inactive | –
Cc1cc(C)c(-n2c(O)c(C=NCCN3CCOCC3)c(=O)[nH]c2=O)c(C)c1 | inactive | –
Cc1ccc(OP(=O)(Oc2ccc(C)cc2)N2C=Cc3ccccc3[C@H]2C#N)cc1 | 2510 nM (active) | –
CCOP(=O)(OCC)c1nc(/C=C/c2ccccc2)oc1NCc1ccccc1 | 2240 nM (active) | –
CN(C)C(=O)Oc1cccc([N+](C)(C)C)c1 | inactive | –
N[C@@H](CSC1c2ccccc2-c2ccccc21)C(=O)O | – | -32.5% [at 11.4 µM] (inactive)
